Our source for the growth values is PubChem BioAssay (NCI).

Structures are written as SMILES. The panel holds about 83,000 compounds, 20% with a hit somewhere; the sample as a whole holds those more often.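 Percent growth is the endpoint: 0 to 100 indicates growth inhibition (40 means 60% inhibition), 0 means no net growth, and negative values indicate cell death.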 Unmarked numbers belong to inactive results. Calls of active or inactive are those of the source. The calls were made as follows: active = growth percent below 10; inactive = the rest.

Holding throughout (experiment): NCI-60 one-dose screen, 48 h (100 = growth as untreated, 0 = no growth, -100 = all killed)
Holding throughout (settings): 10 µM unless noted

The subject of assay [1] is DU-145 prostate.
Assay [2] has as its system K-562 leukemia.
Assay [3] concerns MALME-3M melanoma.
Assay [4] deals with MDA-MB-231 breast.
For assay [5], the system named is RXF 393 renal.
Assay [6] has as its system SF-268 CNS.
The subject of assay [7] is SF-295 CNS.
In assay [8] the test system is SF-539 CNS.
Assay [9] concerns UACC-257 melanoma.
In assay [10] the test system is HCT-15 colon.
Assay [11] deals with HT29 colon.
The test system of assay [12] is SNB-75 CNS.
Assay [13] relates to SNB-19 CNS.
Assay [14] deals with U251 CNS.
The subject of assay [15] is PC-3 prostate.
Assay [16] relates to SK-MEL-5 melanoma.
Assay [17] concerns UACC-62 melanoma.
Assay [18] has as its system LOX IMVI melanoma.
Assay [19] relates to SK-MEL-28 melanoma.
In assay [20] the test system is M14 melanoma.

As for `CCOC(=O)C1=C(N)Oc2c(sc3c(CC)cccc23)C1c1ccc(F)cc1` (stereo not given), the growth in assay [1] was 46.3%; in assay [2], 10.7%; in assay [3], 42.1%; in assay [4], 73.1%; in assay [5], -4.56% (active); in assay [6], 48.9%. In addition, the growth is 11.8% in [7]; 13.4% in assay [8]; 55.7% in assay [9]; 22.4% in assay [10]; 40.4% in assay [11]; -2.89% (active) in assay [12]. The growth is 35% in assay [13]; 40.6% in assay [14]; 26.1% in assay [15]; 61.1% in [16]; 22% in assay [17]; 35% in assay [18]. In assay [19], the growth was 53.8%.
`Brc1c[n+](Cc2ccc3ccccc3c2)cn1Cc1ccc2ccccc2c1`: the growth is 38.5% in assay [1]; 10.5% in [2]; -4.88% (active) in assay [3]; 8.23% (active) in assay [4]; 21.6% in [5]; 14.5% in assay [6]. The growth in [7] is 49.6%; in assay [8], 40.1%; in assay [9] it was -35.4% (active); in [10] it was 93.6%; in assay [11], 7.66% (active); in assay [12] it was -30.8% (active). Moreover, the growth in [13] was 17.3%; in [14], 21.5%; in assay [15], 8.5% (active); in [16], -85.2% (active); in [17] it was -59.8% (active); in assay [18], -89% (active). For the same compound, the growth in assay [19] is -3.7% (active).
Regarding `COc1ccc(-c2cnc3ccccc3n2)cc1`, the growth in assay [1] was 106%; in assay [2], 97.5%; in assay [3], 103%; in assay [4], 92.7%; in assay [5], 108%; in assay [6], 94.6%. For the same compound, the growth in assay [7] is 98.8%; in assay [8] it was 90.6%; in assay [9], 104%; in assay [10], 99.9%; in [11] it was 118%; in assay [12] it was 72.4%. Also, the growth in assay [13] was 93.6%; in [14] it was 86.3%; in assay [15] it was 98%; in assay [16] it was 101%; in assay [17] it was 91.6%; in [18] it was 101%. The growth in assay [19] is 104%.
As to `CC[C@H](C)C(=O)O[C@H]1CCC=C2C=C[C@H](C)[C@H](CC[C@@H]3CC=CC(=O)O3)[C@H]21`, the growth is 88.7% in [1]; 46.4% in assay [2]; 92.5% in assay [3]; 97.6% in assay [4]; 96.6% in assay [5]; 99.2% in assay [6]. The growth was 115% in [7]; 80.5% in assay [8]; 77.8% in assay [9]; 85.7% in [10]; 67.7% in assay [11]; 68.9% in [12]. Besides, the growth in assay [13] is 83.5%; in assay [14] it was 88.1%; in assay [15], 61.6%; in [16], 77%; in assay [17], 82.3%; in assay [18] it was 53.3%. Further, the growth in assay [19] was 94.8%.
Regarding `COc1ccn2c(C(C)=O)cc(C(=O)c3ccc4c(c3)Sc3ccccc3N4)c2c1`, the growth was -18.3% (active) in assay [1]; 7.02% (active) in assay [2]; 85.9% in assay [3]; -17.2% (active) in assay [4]; 51.9% in assay [5]; 22.2% in assay [6]. Further, the growth in assay [7] was 13.9%; in [8] it was -11.8% (active); in assay [9] it was 52%; in assay [20], 9.58% (active); in [10] it was 15%; in assay [12], 21.1%. The growth in assay [13] was 40.3%; in [14], 17.9%; in [15], 23.8%; in assay [17], 35.9%; in assay [18] it was 19.7%; in assay [19], 46.7%.
With `Nc1nc2ccccc2c2c(=O)c3cc(F)ccc3sc12`, the growth in assay [1] was 104%; in assay [2] it was 107%; in assay [3] it was 96.5%; in assay [4] it was 100%; in [5], 104%; in assay [6], 103%. In addition, the growth in [7] was 100%; in [8], 104%; in [9] it was 104%; in assay [10] it was 98.6%; in [11], 99.8%; in assay [12] it was 93.1%. Also, the growth in assay [13] is 101%; in assay [14], 105%; in assay [15], 103%; in assay [16], 98.5%; in assay [17] it was 102%; in [18], 99.6%. Also, the growth in assay [19] was 103%.
Take `O=[N+]([O-])c1ccccc1NCSc1ccc(Cl)cc1`: the growth was 102% in assay [1]; 93.1% in assay [2]; 87.5% in [3]; 90% in assay [4]; 88.9% in assay [5]; 84.2% in [6]. Further, the growth in [7] was 77.4%; in [8] it was 107%; in [9], 95.8%; in assay [10], 89.7%; in assay [11], 108%; in [12], 87.3%. Moreover, the growth in assay [13] was 103%; in assay [14] it was 85.8%; in [15], 56.2%; in assay [16], 99.9%; in assay [17], 89.2%; in [18], 52.7%. In assay [19], the growth was 107%.
Turning to `COc1cc2cc(Oc3ccc(NC(=O)Nc4ccc(F)c(C(F)(F)F)c4)cc3)c(C)nc2cc1OCCN1CCOCC1`, the growth in assay [1] is 23.3%; in assay [2], 9.96% (active); in assay [3] it was 22.7%; in assay [4], 39.6%; in [5] it was 40.3%; in assay [6], 32.1%. In addition, the growth in [7] was 0.809% (active); in [8], 45.1%; in assay [9], 12%; in assay [10] it was 13.6%; in [11], 8.41% (active); in assay [12], 51.6%. Also, the growth was 25.1% in [13]; 13.6% in assay [14]; 5.95% (active) in assay [15]; -37.6% (active) in assay [16]; 33.9% in assay [17]; 43.1% in assay [19].
Regarding `c1ccc(-c2nc3nonc3nc2-c2ccccc2)cc1`, the growth in assay [1] is 68.2%; in [2] it was 52.4%; in assay [3], 55.4%; in [4], 43.9%; in assay [5], 51.1%; in [6] it was 62.9%. Moreover, the growth is 72.3% in assay [7]; 79.1% in [8]; 63.3% in assay [9]; 68.3% in assay [10]; 82.7% in assay [11]; 65.4% in [12]. The growth in [13] is 77.8%; in [14], 58.3%; in [15] it was 46.5%; in [16], 63.8%; in assay [17] it was 58.7%; in [18], 56%. Further, the growth in assay [19] is 90.3%.
Turning to `O=C(O)CCC(=O)Nc1nnc(-c2ccccc2)s1`, the growth in assay [1] is 105%; in assay [2], 91.7%; in assay [3] it was 114%; in assay [4] it was 108%; in assay [5] it was 120%; in [6] it was 96.4%. The growth in [7] is 96.9%; in [8] it was 102%; in [9], 104%; in assay [10], 93.7%; in assay [11] it was 106%; in [12], 87.8%. Moreover, the growth in assay [13] is 105%; in assay [14], 105%; in assay [15], 94.8%; in [16], 103%; in assay [17] it was 97.8%; in assay [18] it was 99.5%. In assay [19], the growth was 107%.
Turning to `COc1ccc(C(Cc2ccccc2)NCCN2CCOCC2)cc1` (stereo not given), the growth was 110% in assay [1]; 101% in assay [2]; 86.8% in [3]; 110% in [4]; 104% in assay [5]; 98% in [6]. For the same compound, the growth in [7] was 99.4%; in assay [8], 99.6%; in assay [9], 109%; in assay [10], 99.8%; in assay [11], 87.7%; in assay [12], 97.4%. Moreover, the growth is 106% in [13]; 108% in assay [14]; 93.8% in assay [15]; 108% in [16]; 100% in assay [17]; 91.4% in assay [18].
`CCOC(=O)Nc1ccc(C(=O)/C=C/c2ccccc2)cc1`: the growth is 86.4% in [1]; 24.2% in [2]; 103% in assay [3]; 95.9% in assay [4]; 36.8% in assay [5]; 93.8% in [6]. For the same compound, the growth in assay [7] is 106%; in [8], 67.9%; in [9], 115%; in assay [10], 85.7%; in assay [11] it was 37.4%; in [12], 116%. Moreover, the growth in assay [13] is 81.4%; in assay [14] it was 73.6%; in [15], 88.6%; in assay [16], 92.2%; in assay [17], 81.5%; in assay [18], 70.5%. Moreover, the growth in assay [19] was 101%.
